Experimental data: PubChem BioAssay (Tox21)
Records with an inconclusive call do not appear. A number with no mark means an inactive call. Active and inactive are the calls of the source. The call rests on the fitted dose curve.

Test: qHTS assay to identify small molecule agonists of the AP-1 signaling pathway - cell viability counter screen (AID 1159525); further: nearly all actives have a fitted effect of over 55% in size
Conditions: ME-180 (cervical carcinoma) AP-1-bla cells viability, ATP luminescence, 5 h; series mostly up to 76.8 µM
Excerpt: National Center for Advancing Translational Sciences [NCATS]
NIH Chemical Genomics Center [NCGC]
U.S. Environmental Protection Agency [EPA]
National Institutes of Environmental Health Sciences [NIEHS]
National Toxicology Program [NTP]
U.S. Food and Drug Administration [FDA]
Activator protein-1 (AP-1), a transcription factor, plays an important role in tumor genesis by regulating genes involved in cell proliferation, differentiation, apoptosis, and angiogenesis. AP-1 activity is induced by a complex network of signaling pathways that involves extracellular signals, such as growth factors. The AP-1 protein complex formed from c-Fos and c-Jun binding to the AP-1 response element results in transcriptional activation of genes containing such elements within their promoter.
Low molecular weight molecules have been discovered and developed to modulate various components of these signaling pathways, for example, MAP kinase inhibitors. However, many points of pathway modulation remain untested due to the lack of chemical probes making this signaling locus of general interest.
Using a beta-lactamase reporter-gene under control of the AP-1 response element, a cell-based assay [CellSensor(TM) AP-1-bla ME-180 developed by Invitrogen Corp.] was used to measure EGF-induced signaling. The Tox21 10K library compounds were measured for their ability to positively modulate the action of EC50 EGF on reporter gene activity. Compounds were screened in a 15-pt titration series in 1536-well format. The cytotoxicity of the Tox21 compound library against this cell line was tested in parallel by measuring the intra cellular ATP content in the same wells.
Tox21 Assay Protocol Summary:
2500 cells/5uL in Opti-MEM medium containing 0.5% dialyzed FBS, 0.1 mM NEAA, 1 mM sodium pyruvate and 10 mM HEPES was dispensed into 1536-well black wall/clear bottom plates using a Multidrop dispenser and cells were cultured at 37 degrees Celsius overnight. Next day 23 nL of compounds dissolved in DMSO, positive controls or DMSO were delivered to each well using a pin tool. The plates were incubated at 37 degrees Celsius for 5 hours. 1 uL of LiveBLAzerTM B/G FRET substrate (Solution A+B+C+D) was added to each well using a Flying Reagent Dispenser. After incubated at room temperature for 2.5 hours the plates were measured on an EnVision plate reader at Excitation 405nm, Emission1=460nm and Emission 2=530nm. The %Activity was determined from the ratio of 460nm/530nm.
After the plates were read for Beta-Lactamase assay on Envision; 3 ul Cell Titer Glo (Promega) was added to measure the cytotoxicity and the plates were then incubated at RT in dark for 30 min. The luminescence was read on ViewLux (Perkin Elmer, Shelton, CT) using 6 sec exposure. ViewLux data was expressed as relative luminescence units.
For primary data analysis, raw plate reads for each titration point were first normalized relative to […] EGF control (100%) and DMSO only wells (basal, 0%).
For primary data analysis for viability assay, raw plate reads for each titration point were first normalized Tetra n-octyl ammonium bromide control (-100%) and DMSO (control, 100%).
With `C/C=C1\C(=O)C[C@H]2[C@@H]3CCC4=CC(=O)CC[C@]4(C)[C@H]3CC[C@]12C` the outcome was “inactive”.
In the case of `O=C(O)Cc1cc(I)c(Oc2cc(I)c(O)c(I)c2)c(I)c1`, the outcome is reported as “inactive”.
With `CCCCNc1ccccc1` the outcome was “inactive”.
With `CCCCCCOC(=O)c1ccccc1O` the outcome was “inactive”.
With `O=C(O)/C=C/c1ccc(Cn2ccnc2)cc1` the outcome was “inactive”.
In the case of `OCC(O)[C@@H](O)[C@H](O)[C@H](O)CO[C@H]1O[C@H](CO)[C@@H](O)[C@H](O)[C@H]1O` (stereo not given in full), the outcome is reported as “inactive”.
In the case of `CCN1CCCC(OC(=O)C(c2ccccc2)c2ccccc2)C1` (stereo not given), the outcome is reported as “inactive”.
In the case of `CC(=O)CCc1ccc(O)cc1`, the outcome is reported as “inactive”.
With `C=C(C)C1CC=C(C)C(O)C1` (stereo not given) the outcome was “inactive”.
With `CC(=O)c1ccc(C)cc1` the outcome was “inactive”.
With `NCCNC(=O)c1ccc(Cl)cn1` the outcome was “inactive”.
For `CCC(C(=O)NC(N)=O)c1ccccc1` (stereo not given), the outcome was “inactive”.
For `O=C(O)c1ccc[n+]([O-])c1`, the outcome was “inactive”.
With `C=C(C)C(=O)NCCC[N+](C)(C)C` the outcome was “inactive”.
In the case of `CC(=O)OC(C)(C)C`, the outcome is reported as “inactive”.
With `Cc1ccc(N)cc1[N+](=O)[O-]` the outcome was “inactive”.
For `C=CCOCC(O)CS(=O)(=O)O` (stereo not given), the outcome was “inactive”.
With `COC[C@H](c1ccc(C(F)(F)F)cc1)N1CCN(C2(C)CCN(C(=O)c3c(C)ncnc3C)CC2)C[C@H]1C` the outcome was “inactive”.
For `Nc1nc2c(ncn2CCC(CO)CO)c(=O)[nH]1`, the outcome was “inactive”.
With `CC12CCC(CC1=O)C2(C)C` (stereo not given) the outcome was “inactive”.
For `NC(=O)c1ncn([C@@H]2O[C@H](CO)[C@@H](O)[C@H]2O)c1N`, the outcome was “inactive”.
For `CCCCCC[C@@H](CCC)C(=O)O`, the outcome was “inactive”.
With `CC(C)c1ccc2oc3nc(N)c(C(=O)O)cc3c(=O)c2c1` the outcome was “inactive”.
For `C=CCSCC1Nc2cc(Cl)c(S(N)(=O)=O)cc2S(=O)(=O)N1` (stereo not given), the outcome was “inactive”.
With `C1CCCCCCCCCCC1` the viability change, negative = cytotoxic was 0.327% [at 15.8 µM].
With `COC(=O)CCCCCCCCC(=O)OC` the outcome was “inactive”.
In the case of `Cc1nccn1CC1CCc2c(c3ccccc3n2C)C1=O` (stereo not given), the outcome is reported as “inactive”.
In the case of `FC(F)(F)C(F)(F)C(F)(F)C(F)(F)C(F)(F)C(F)(F)C(F)(F)C(F)(F)C(F)(F)C(F)(F)F`, the viability change, negative = cytotoxic is reported as -11.9% [at 6.97 µM].
For `Fc1ccccc1-c1ccccc1`, the outcome was “inactive”.
For `CN(C)CCOC(c1ccc(Cl)cc1)c1ccccn1` (stereo not given), the outcome was “inactive”.
For `CC(C)(O)C(=O)c1ccc(OCCO)cc1`, the outcome was “inactive”.
With `CO` the outcome was “inactive”.
In the case of `CCCCc1ccc(N)cc1`, the outcome is reported as “inactive”.
For `CCCCCCCCCCC1CO1` (stereo not given), the outcome was “inactive”.
In the case of `CC1=CCC2C(C1)C2(C)C` (stereo not given), the outcome is reported as “inactive”.
For `C=CC(=O)OCCCCCC`, the outcome was “inactive”.
For `CC(C)[C@H](N)C(=O)OCCOCn1cnc2c(=O)[nH]c(N)nc21`, the outcome was “inactive”.
For `CC(C)(C)OC(=O)N1C[C@@H](F)C[C@H]1C(=O)O`, the outcome was “inactive”.
In the case of `COCCOC(=O)CC#N`, the outcome is reported as “inactive”.
With `C=C(C)C(=O)OCCC(C)OC(=O)C(=C)C` (stereo not given) the outcome was “inactive”.
